Assay results from the supplement of paper PMC10849652.
About 8,800 targets were measured; listed, in parts, are those with a hit and a random draw of the rest. About 0.5% of all pairs of compound and target were hits. A number with no mark means an inactive call.

Assays:
Test in all cases: log2 fold change, soluble protein after heating vs DMSO (PISA); higher = thermal stabilisation; K562 lysate, 10 uM; active = over 0.2 and 3.5 SD of the protein, either way, in both replicates (recomputed)
vemurafenib = compound: CCCS(=O)(=O)Nc1ccc(F)c(C(=O)c2c[nH]c3ncc(-c4ccc(Cl)cc4)cc23)c1F [vemurafenib]
Procedure, shortened: (§1)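 Thermal stability, expressed as log-two fold change relative to solvent controls, is given from duplicates. Crude K562 extract in PBS pH 7.4 with 1 mM MgCl2, at 1 mg/mL protein, was treated with 10 μM compound for 30 min and heated in aliquots for 3 min across 48°C-58°C. After pooling, adjustment to 0.5% NP-40 at 4°C and centrifugation at 21,000xg for 90 min, supernatant protein was measured by TMTpro 16plex LC-MS/MS with channel sums equalised.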

[1] = compound: CCCS(=O)(=O)Nc1ccc(F)c(C(=O)c2c[nH]c3ncc(Cl)cc23)c1F
Procedure, shortened: as §1

barasertib = compound: CCN(CCCOc1ccc2c(Nc3cc(CC(=O)Nc4cccc(F)c4)[nH]n3)ncnc2c1)CCOP(=O)(O)O [barasertib]
Procedure, shortened: as §1

[2] = compound: CC[C@@H]1C(=O)N(C)c2cnc(Nc3ccc(C(=O)NC4CCN(C)CC4)cc3OC)nc2N1C1CCCC1
Procedure, shortened: as §1

volasertib = compound: CC[C@@H]1C(=O)N(C)c2cnc(Nc3ccc(C(=O)N[C@H]4CC[C@H](N5CCN(CC6CC6)CC5)CC4)cc3OC)nc2N1C(C)C [volasertib]
Procedure, shortened: as §1

[3] = compound: CCn1c(C(=O)N(C2CC2)C2CC2)cc2c3c(ncn3C)c(Nc3cc(C)n(C)n3)nc21
Procedure, shortened: as §1

[4] = compound: CCn1cc(-c2ccnc3[nH]c(-c4cccc(CN(C)C)c4)cc23)c(-c2ccc(NC(=O)N(C)C)cc2)n1
Procedure, shortened: as §1

[5] = compound: CN1CCC(CNc2ccc3ncc(-c4cccc(OC(F)(F)F)c4)n3n2)CC1
Procedure, shortened: as §1

saracatinib = compound: CN1CCN(CCOc2cc(OC3CCOCC3)c3c(Nc4c(Cl)ccc5c4OCO5)ncnc3c2)CC1 [saracatinib]
Procedure, shortened: as §1

sotrastaurin = compound: CN1CCN(c2nc(C3=C(c4c[nH]c5ccccc45)C(=O)NC3=O)c3ccccc3n2)CC1 [sotrastaurin]
Procedure, shortened: as §1

UniProt P51790, sequence (P51790 whole entry, looked up): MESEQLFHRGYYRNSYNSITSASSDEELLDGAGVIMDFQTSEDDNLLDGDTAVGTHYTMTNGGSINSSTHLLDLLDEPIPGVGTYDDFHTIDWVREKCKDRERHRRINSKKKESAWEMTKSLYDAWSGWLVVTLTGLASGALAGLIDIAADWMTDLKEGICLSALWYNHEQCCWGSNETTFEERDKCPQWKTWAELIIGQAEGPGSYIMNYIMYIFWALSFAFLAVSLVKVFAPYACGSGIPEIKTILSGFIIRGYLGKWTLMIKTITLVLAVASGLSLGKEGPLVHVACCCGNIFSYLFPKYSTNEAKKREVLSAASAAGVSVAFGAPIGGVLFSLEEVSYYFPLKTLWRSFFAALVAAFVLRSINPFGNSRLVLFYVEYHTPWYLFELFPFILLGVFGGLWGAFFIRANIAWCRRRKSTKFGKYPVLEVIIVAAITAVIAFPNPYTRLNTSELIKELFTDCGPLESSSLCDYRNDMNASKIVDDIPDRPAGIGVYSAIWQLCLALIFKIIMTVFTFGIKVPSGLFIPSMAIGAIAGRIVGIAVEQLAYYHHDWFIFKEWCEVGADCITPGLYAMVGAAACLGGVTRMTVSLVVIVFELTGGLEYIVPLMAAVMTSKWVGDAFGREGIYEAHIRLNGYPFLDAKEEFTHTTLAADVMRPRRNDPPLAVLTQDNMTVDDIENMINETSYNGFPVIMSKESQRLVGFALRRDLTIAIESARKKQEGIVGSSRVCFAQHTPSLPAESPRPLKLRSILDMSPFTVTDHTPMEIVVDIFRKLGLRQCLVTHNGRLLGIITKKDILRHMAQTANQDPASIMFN
UniProt Q8TB03, sequence (Q8TB03 whole entry, looked up): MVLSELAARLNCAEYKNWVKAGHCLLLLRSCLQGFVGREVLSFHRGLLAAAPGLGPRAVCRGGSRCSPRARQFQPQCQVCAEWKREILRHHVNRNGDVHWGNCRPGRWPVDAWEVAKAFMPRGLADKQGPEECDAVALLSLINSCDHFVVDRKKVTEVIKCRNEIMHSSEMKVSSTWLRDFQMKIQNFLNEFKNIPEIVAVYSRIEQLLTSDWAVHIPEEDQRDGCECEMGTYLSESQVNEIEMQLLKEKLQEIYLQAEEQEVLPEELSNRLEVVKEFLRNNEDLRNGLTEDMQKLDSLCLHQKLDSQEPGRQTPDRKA
UniProt Q9NPI6, sequence (Q9NPI6 whole entry, looked up): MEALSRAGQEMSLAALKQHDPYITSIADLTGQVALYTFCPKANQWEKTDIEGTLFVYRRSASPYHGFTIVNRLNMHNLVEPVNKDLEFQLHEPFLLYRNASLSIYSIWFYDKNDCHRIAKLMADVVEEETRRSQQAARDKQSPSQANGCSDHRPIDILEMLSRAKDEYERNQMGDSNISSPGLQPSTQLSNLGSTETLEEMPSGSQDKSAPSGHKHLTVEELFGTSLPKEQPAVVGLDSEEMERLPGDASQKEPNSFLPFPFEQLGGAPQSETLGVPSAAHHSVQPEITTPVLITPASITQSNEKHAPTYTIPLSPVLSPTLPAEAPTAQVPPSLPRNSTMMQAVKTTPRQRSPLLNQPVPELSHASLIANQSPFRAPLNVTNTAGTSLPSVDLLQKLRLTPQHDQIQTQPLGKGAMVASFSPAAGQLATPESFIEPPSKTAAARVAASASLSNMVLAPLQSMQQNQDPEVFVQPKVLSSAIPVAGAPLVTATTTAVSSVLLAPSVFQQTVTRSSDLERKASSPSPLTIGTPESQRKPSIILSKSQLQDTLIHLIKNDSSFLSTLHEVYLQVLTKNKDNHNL
UniProt Q8WUH1, sequence (Q8WUH1 whole entry, looked up): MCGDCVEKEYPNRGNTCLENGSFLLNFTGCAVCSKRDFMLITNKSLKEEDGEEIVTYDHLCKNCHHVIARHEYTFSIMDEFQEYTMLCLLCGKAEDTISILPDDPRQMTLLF
UniProt Q92466, sequence (Q92466 whole entry, looked up): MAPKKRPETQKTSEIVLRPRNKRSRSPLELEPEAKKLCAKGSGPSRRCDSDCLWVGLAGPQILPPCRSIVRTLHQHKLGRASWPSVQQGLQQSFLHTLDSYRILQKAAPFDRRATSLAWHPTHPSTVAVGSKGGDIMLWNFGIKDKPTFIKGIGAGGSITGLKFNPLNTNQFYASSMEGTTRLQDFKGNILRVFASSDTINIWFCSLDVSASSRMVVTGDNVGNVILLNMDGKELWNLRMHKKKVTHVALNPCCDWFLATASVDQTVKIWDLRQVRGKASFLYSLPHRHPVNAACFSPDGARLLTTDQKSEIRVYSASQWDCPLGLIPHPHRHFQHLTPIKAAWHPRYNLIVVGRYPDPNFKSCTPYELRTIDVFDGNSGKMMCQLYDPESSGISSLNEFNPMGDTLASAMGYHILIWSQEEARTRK
UniProt Q14203, sequence (Q14203 whole entry, looked up): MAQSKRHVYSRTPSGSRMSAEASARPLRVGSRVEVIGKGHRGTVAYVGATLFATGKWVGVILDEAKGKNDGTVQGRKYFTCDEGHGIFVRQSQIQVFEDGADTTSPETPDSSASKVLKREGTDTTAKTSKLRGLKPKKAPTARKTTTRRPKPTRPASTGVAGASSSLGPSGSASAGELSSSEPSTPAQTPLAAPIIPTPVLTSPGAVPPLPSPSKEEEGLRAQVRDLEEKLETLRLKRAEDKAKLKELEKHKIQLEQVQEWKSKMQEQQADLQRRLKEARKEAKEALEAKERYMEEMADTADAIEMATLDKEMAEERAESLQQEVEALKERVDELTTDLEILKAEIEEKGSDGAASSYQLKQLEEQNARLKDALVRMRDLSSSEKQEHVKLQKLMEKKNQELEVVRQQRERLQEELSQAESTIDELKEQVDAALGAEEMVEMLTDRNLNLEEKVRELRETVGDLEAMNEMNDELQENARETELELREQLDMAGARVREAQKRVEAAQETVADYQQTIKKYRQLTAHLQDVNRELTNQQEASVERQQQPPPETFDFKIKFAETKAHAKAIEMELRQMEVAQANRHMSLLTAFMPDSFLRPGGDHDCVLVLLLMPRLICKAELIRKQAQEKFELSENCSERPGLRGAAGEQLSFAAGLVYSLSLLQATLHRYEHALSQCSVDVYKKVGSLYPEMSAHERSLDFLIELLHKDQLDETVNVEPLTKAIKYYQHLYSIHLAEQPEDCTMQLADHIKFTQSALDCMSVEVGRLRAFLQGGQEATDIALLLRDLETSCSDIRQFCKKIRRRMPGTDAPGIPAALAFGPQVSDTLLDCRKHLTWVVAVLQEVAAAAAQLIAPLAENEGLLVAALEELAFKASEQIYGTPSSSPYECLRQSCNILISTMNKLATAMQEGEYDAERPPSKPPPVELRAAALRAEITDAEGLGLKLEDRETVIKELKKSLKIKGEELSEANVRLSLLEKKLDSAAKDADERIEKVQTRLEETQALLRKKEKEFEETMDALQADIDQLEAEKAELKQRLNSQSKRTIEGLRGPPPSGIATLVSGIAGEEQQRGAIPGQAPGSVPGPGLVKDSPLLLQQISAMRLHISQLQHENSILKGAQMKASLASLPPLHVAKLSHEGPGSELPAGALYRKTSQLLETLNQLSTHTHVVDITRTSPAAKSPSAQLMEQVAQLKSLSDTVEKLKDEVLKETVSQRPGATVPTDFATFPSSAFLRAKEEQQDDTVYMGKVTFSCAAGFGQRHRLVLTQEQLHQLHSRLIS
UniProt Q92796, sequence (Q92796 whole entry, looked up): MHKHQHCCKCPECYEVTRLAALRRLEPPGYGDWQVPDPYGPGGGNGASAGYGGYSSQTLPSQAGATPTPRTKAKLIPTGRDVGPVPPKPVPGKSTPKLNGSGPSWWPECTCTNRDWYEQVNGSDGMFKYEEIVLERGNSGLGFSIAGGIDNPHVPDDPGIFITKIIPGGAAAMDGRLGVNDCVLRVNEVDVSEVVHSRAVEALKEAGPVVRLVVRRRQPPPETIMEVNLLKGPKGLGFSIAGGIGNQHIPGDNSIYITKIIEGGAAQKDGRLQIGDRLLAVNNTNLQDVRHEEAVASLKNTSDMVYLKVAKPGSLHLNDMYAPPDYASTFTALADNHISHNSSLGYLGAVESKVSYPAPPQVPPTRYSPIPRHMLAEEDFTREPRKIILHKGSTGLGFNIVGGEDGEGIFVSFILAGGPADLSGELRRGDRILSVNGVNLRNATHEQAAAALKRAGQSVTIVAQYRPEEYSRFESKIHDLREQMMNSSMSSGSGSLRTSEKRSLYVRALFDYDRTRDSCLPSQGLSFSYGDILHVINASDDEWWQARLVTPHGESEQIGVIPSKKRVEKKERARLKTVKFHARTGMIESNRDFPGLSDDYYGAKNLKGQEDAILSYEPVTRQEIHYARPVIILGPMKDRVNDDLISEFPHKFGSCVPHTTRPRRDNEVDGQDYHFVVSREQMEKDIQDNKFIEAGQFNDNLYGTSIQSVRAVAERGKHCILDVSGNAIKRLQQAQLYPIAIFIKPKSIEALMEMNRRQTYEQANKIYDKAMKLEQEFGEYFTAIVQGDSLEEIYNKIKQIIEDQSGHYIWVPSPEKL
UniProt P17812, sequence (P17812 whole entry, looked up): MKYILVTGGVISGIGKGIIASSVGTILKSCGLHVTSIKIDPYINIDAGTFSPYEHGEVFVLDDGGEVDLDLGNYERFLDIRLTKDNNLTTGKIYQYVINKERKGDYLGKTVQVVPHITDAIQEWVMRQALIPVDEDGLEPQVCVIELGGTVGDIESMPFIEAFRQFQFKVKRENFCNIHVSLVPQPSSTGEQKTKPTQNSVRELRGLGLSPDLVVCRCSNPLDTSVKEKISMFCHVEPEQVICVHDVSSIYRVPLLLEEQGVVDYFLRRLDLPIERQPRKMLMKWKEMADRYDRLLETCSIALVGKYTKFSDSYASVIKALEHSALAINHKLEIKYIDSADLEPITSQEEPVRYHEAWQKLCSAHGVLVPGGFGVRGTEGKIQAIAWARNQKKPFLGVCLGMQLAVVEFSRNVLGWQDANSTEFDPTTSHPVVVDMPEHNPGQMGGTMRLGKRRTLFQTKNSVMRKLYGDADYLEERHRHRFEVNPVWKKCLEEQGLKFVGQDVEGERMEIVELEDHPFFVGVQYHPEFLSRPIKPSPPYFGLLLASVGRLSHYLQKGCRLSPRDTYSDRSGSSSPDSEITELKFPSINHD
UniProt P61024, sequence (P61024 whole entry, looked up): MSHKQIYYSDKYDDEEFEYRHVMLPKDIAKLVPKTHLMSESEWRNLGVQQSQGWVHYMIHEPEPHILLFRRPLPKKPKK

Target | log2 fold change (vemurafenib) | log2 fold change [1] | log2 fold change (barasertib) | log2 fold change [2] | log2 fold change (volasertib) | log2 fold change [3] | log2 fold change [4] | log2 fold change [5] | log2 fold change (saracatinib) | log2 fold change (sotrastaurin)
CXorf38 (UniProt Q8TB03) | 0.017 | -0.015 | -0.024 | 0.038 | 0.013 | -0.027 | -0.059 | 0.04 | 0.105 | 0.018
CKS1B (UniProt P61024) | -0.047 | -0.029 | 0.029 | -0.031 | -0.018 | -0.017 | 0.391 (active) | -0.268 | 0.044 | 0.025
CSNK1A1 (UniProt P48729) | -0.044 | 0.017 | -0.003 | 0.078 | -0.066 | 0.097 | 0.065 | 0.171 | 0.02 | 0.048
CXXC1 isoform 2 (UniProt Q9P0U4) | -0.029 | -0.117 | -0.02 | -0.256 | -0.027 | 0.031 | -0.072 | 0.041 | -0.066 | -0.04
CLCN3 isoform 2 (UniProt P51790) | -0.015 | 0.052 | -0.004 | 0.003 | -0.022 | -0.024 | -0.039 | 0.013 | -0.018 | 0.054
CHUK (UniProt O15111) | 0.026 | 0.001 | 0.059 | -0.095 | -0.047 | -0.045 | 0.111 | -0.097 | 0.059 | 0.017
CSNK2A2 (UniProt P19784) | -0.219 | -0.005 | -0.044 | -0.031 | -0.082 | 0.011 | -0.092 | 0.418 | 0 | 0.023
DOK1 (UniProt Q99704) | 0.028 | 0.061 | -0.027 | -0.113 | -0.026 | 0.021 | -0.055 | 0.101 | 0.024 | 0.029
DPH5 isoform 5 (UniProt Q9H2P9) | 0.144 | 0.016 | -0.05 | 0.16 | 0.273 | -0.011 | 0.182 | 0.033 | -0.029 | 0.049
CNOT4 isoform 9 (UniProt O95628) | 0.027 | 0.014 | -0.195 | 0.028 | -0.03 | 0.015 | -1.23 (active) | 0.22 | 0.1 | 0.075
CHURC1 isoform 2 (UniProt Q8WUH1) | 0.019 | -0.166 | 0.194 | 0.038 | 0.129 | 0.018 | -0.108 | 0.024 | -0.071 | -0.013
DDB2 (UniProt Q92466) | -0.073 | 0.001 | 0.025 | 0.015 | -0.003 | 0 | 0.006 | 0.019 | -0.022 | 0.075
CSTB (UniProt P04080) | 0.007 | 0.001 | 0.077 | 0.043 | 0.044 | -0.027 | -0.376 (active) | 0.174 | 0.013 | 0.086
DNAH10 (UniProt Q8IVF4) | 0.067 | 0 | 0.069 | 0.064 | 0.044 | -0.05 | -0.582 (active) | 0.139 | 0.022 | -0.029
CWC22 (UniProt Q9HCG8) | 0.002 | 0.045 | 0.028 | -0.209 | -0.033 | 0.017 | 0.393 (active) | -0.273 (active) | -0.052 | -0.013
CLPB isoform 2 (UniProt Q9H078) | 0.011 | 0.023 | 0.026 | 0.007 | -0.042 | 0.044 | 0.078 | -0.045 | 0.004 | -0.012
CHORDC1 (UniProt Q9UHD1) | 0.017 | -0.003 | -0.029 | 0.009 | 0.02 | 0.002 | 0.288 (active) | -0.003 | -0.006 | -0.036
DLG3 isoform 2 (UniProt Q92796) | 0.109 | 0.005 | 0.047 | -0.128 | -0.006 | -0.057 | -0.14 | 0.038 | 0.004 | 0.043
DCTN1 (UniProt Q14203) | -0.025 | 0.008 | 0.021 | -0.021 | -0.048 | 0.002 | 0.034 | -0.034 | 0.029 | -0.003
CIC (UniProt I3L2J0) | -0.077 | -0.043 | 0.4 (active) | -0.057 | -0.032 | 0.001 | -0.05 | -0.004 | 0.021 | -0.016
COQ9 (UniProt O75208) | -0.023 | 0.126 | 0.275 (active) | 0 | -0.012 | 0.002 | 0.015 | -0.066 | -0.001 | -0.101
DPM1 (UniProt O60762) | 0.055 | 0.004 | -0.021 | 0.039 | 0.001 | -0.012 | -0.013 | -0.058 | 0.036 | 0.028
CUX1 isoform 3 (UniProt P39880) | 0.059 | -0.012 | -0.011 | 0.028 | -0.004 | -0.006 | 0.107 | -0.152 | 0.018 | 0.029
CKAP2 (UniProt Q8WWK9) | -0.095 | 0.01 | -0.014 | 0.073 | 0.009 | -0.024 | 0.062 | -0.094 | 0.019 | 0.019
CMPK2 (UniProt Q5EBM0) | 0.026 | 0.048 | 0.155 | 0.018 | 0.015 | -0.03 | -0.001 | 0.007 | 0.006 | -0.019
DCP1A (UniProt Q9NPI6) | 0.023 | 0.017 | -0.066 | 0.077 | -0.055 | 0.029 | -0.082 | 0.059 | -0.006 | -0.053
DNAJC3 (UniProt Q13217) | -0.016 | 0.009 | 0.006 | 0.023 | -0.004 | 0.082 | 0.016 | -0.076 | 0.008 | -0.109
CTPS1 (UniProt P17812) | -0.008 | 0.016 | -0.024 | -0.065 | -0.04 | 0.026 | -0.041 | -0.011 | 0.007 | 0.021
DOCK8 (UniProt Q8NF50) | 0.005 | 0.013 | 0.034 | -0.075 | -0.065 | 0.04 | 0 | -0.033 | 0.012 | 0.023
CNOT4 isoform 6 (UniProt O95628) | -0.052 | 0.008 | -0.014 | 0.057 | 0.009 | 0.108 | -0.053 | 0 | 0.057 | -0.005
